Bioassay records as filed in PubChem BioAssay.
HP1b chromo inh = HP1-beta chromodomain-methylated histone interaction inhibition | P83916 | AlphaScreen HP1-beta / biotin-H3K9me3 peptide binding | Potency, µM (titrated, usually from 114 µM), without a hit: top-dose activity change, negative = inhibition, hits mostly inhibitors | 390,000 compounds, 0.56% hits | AID 540317; note: nearly all actives have a fitted effect of over 70% in size
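AlphaScreen: HP1-beta (50 nM) preformed 30 min with biotin-H3(1-18)K9me3 peptide (50 nM) in PBS pH 7.4, 0.01% Tween-20. Compound added for 30 min at RT, then streptavidin donor/nickel chelate acceptor beads (10 ug/mL) for 30 min.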
L3MBTL1 inh = L3MBTL1 (human) inhibition. 230,000 compounds, 0.66% hits. AID 485360. Potency, µM (titrated, usually from 57.1 µM), for inactives: at the highest dose activity, negative = inhibition, most hits filed as inhibitors. Q9Y468. AlphaScreen L3MBTL1–H3K9me1 peptide binding; note: % is set by controls: 0 for no effect and ±100 for the full control effect; nearly all actives have a fitted effect of over 60% in size
Target sequence (Q9Y468 whole entry, looked up): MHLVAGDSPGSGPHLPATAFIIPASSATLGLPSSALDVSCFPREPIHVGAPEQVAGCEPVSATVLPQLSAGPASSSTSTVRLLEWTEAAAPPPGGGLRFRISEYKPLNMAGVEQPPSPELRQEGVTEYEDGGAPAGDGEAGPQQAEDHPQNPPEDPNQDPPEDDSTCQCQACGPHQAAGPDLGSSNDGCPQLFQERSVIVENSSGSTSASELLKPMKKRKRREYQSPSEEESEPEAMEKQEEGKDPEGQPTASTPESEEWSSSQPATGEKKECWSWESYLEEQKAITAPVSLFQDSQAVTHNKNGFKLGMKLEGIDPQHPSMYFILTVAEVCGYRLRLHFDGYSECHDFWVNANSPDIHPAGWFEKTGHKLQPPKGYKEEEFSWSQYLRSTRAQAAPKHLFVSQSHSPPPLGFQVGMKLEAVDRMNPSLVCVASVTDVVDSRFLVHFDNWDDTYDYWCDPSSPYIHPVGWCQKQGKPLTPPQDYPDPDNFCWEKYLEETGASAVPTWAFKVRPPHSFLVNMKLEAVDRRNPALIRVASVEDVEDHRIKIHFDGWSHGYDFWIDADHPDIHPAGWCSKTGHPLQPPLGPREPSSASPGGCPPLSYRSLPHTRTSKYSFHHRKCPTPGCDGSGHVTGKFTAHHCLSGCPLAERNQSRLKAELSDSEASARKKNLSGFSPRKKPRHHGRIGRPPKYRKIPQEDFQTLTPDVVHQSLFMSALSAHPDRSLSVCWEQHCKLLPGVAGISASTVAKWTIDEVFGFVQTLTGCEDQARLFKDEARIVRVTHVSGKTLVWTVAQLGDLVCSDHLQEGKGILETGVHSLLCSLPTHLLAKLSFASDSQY
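L3MBTL1 (50 nM) pre-complexed 30 min with biotinylated H3(1-15)K9me1 peptide (75 nM), then compounds added for 30 min at room temperature; AlphaScreen streptavidin donor/nickel chelate acceptor beads (10 ug/mL final) read after 30 min dark incubation.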
G9a block = blocks human histone lysine methyltransferase G9a; G9a H3K9 monomethylation, AlphaScreen, 2 h; Potency, µM (doses to about 102 µM), for the others: top-dose activity, negative = inhibition, usual class: inhibitors; 350,000 compounds, 8.8% hits; AID 504332; note: % is set by controls: 0 for no effect and ±100 for the full control effect; nearly all actives have a fitted effect of over 75% in size
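G9a (20 nM) preincubated 15 min RT with compounds, then 500 nM biotinylated H3K9 peptide and 20 uM SAM added; 2 h RT reaction. Monomethyl-H3K9 product detected by AlphaScreen with anti-H3K9me1 antibody, streptavidin donor and anti-rabbit IgG acceptor beads.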
Sfp PPTase inh = blocks B. subtilis Sfp PPTase activity; Q9F4F7; Biochemical Sfp PPTase activity, qHTS; Potency, µM, for the others: largest response in the series, negative = inhibition, actives largely listed as inhibitors; 310,000 compounds, 3.5% hits;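 note: the enzyme is Sfp with the accession as filed and its product quenches rhodamine fluorescence; 0% = enzyme reaction without inhibitor and -100% = no enzyme wells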
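Step 1, compound plus 15 nM Sfp-PPTase, 15 min, room temperature. Step 2, add rhodamine-CoA (5 uM) and BHQ-2-YbbR (12.5 uM). Step 3, read 525/598 nm fluorescence at 0 and 30 min.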
BAZ2B block = blocks human BAZ2B; Q9UIF8; AlphaScreen BAZ2B-H3K14Ac peptide displacement; Potency, µM (series often up to 114 µM), inactives show at the highest dose activity change, negative = inhibition, hits mostly inhibitors; 360,000 compounds, 4.4% hits; AID 504333; note: % is set by controls: 0 for no effect and ±100 for the full control effect; nearly all actives have a fitted effect of over 60% in size
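Complex of BAZ2B and biotin-H3K14Ac (50 nM apiece) forms over 30 min at RT, then faces library compounds up to 110 uM for another 30 min; AlphaScreen beads added, 20 min dark incubation, luminescence read.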
JMJD2A Tudor = inhibitors of human JMJD2A Tudor domain; O75164; AlphaScreen JMJD2A-Tudor / H3K4me3 peptide binding; Potency, µM (titrated, usually from 114 µM), for inactives: top-dose activity change, negative = inhibition, usual class: inhibitors; 390,000 compounds, 4.4% hits; AID 504339; note: % is set by controls: 0 for no effect and ±100 for the full control effect; nearly all actives have a fitted effect of over 50% in size
* hit, by the source's call; ? = inconclusive; . = no result shown; [ ] = another dose, or the depositor's remark. In the library only some 12% were active in any assay of this set; here they are far more common. Calls come from the whole dose curve; as a rule, active = well fitted curve in the direction sought with a large enough effect; inconclusive = small, poorly fitted or top-dose-only effect, or another doubt; inactive = no such curve, though single readings can be large; an effect the other way counts as inactive or inconclusive. Potency is the fitted concentration of half-maximal effect.

SMILES	HP1b chromo inh	L3MBTL1 inh	G9a block	Sfp PPTase inh	BAZ2B block	JMJD2A Tudor
Cc1nn(-c2ccccc2)c(OC(=O)C(C)(C)C)c1Sc1ccccc1	81.2%	.	3.98µM*	.	-0.4%	?
CCc1n[nH]c(=S)n1/N=C/c1ccccc1OCc1ccc(Cl)cc1	40.4%	47.7%	.	?	-21.3%	-9.7%
CCOc1ccc(CNCCN2CCCC2)cc1	?	-4.4%	2.82µM*	-28.2%	56.2µM*	12.6µM*
COCc1nnc(NC(=O)CCCOc2ccccc2OC)s1	-25.2%	-2.4%	?	-15.6%	-5.0%	50.1µM*
COc1ccc(O)c(-c2cc(-c3ccc(F)cc3)n[nH]2)c1	10.8%	.	?	-4.2%	?	?
O=C(NCCCN1CCN(c2cccc(Cl)c2)CC1)c1sc2ncccc2c1-n1cccc1	-20.6%[57 µM]	.	-44.7%[59 µM]	.	35.5µM*	31.6µM*
NCCOc1ccccc1-c1ccccc1	29.6%	2.7%	13.8%[59 µM]	7.7%	5.4%	-10.0%
O=[N+]([O-])c1cc([N+](=O)[O-])c(Oc2ccc(Br)cc2Br)cc1NN1CCCCC1	?	11.1%	15.8µM*	4.8%	?	10µM*
CCN(CCCNC(=O)c1[nH]c(C)c(C(C)=O)c1C)c1cccc(C)c1	?	-7.6%	?	5.5%	50.1µM*	79.4µM*
CC(c1n[nH]c(=S)n1Cc1ccccc1)N(C)C (centres undefined)	-12.3%	11.7%	10µM*	89.1µM*	-8.3%	?
Cc1ccc2nc(CSc3nc(C)ccc3C#N)[nH]c2c1	22.4%	.	2.82µM*	-14.7%	-1.5%	?
OCC1(CC2CCCCO2)CCN(C/C=C/c2ccccc2)CC1 (centres undefined)	23.2%	-3.6%	8.0%	14.7%	15.8%	-4.2%
Cc1cc(C)c(NC(=O)C(C)n2c(=O)cc(-c3ccccc3)c3c(C)nn(C)c32)c(C)c1 (centres undefined)	70.3%	.	4.2%[59 µM]	.	1.1%	-13.3%
CCOc1ccc(CN2CCNC(=O)C2CC(=O)N(C)CC2CCOCC2)cc1 (centres undefined)	52.2%	.	?	6.8%	-6.1%	-16.3%
O=C(Oc1cccc(C(=S)N2CCOCC2)c1)c1ccc([N+](=O)[O-])cc1	?	.	31.6µM*	-24.4%	?	?
COc1ccc(NCc2cccn2-c2nnc(N3CCCCCC3)s2)cc1	?	.	?	.	-38.8%[57.1 µM]	44.7µM*
CCCCCCCCCCCC(=O)NC(Cc1ccc(OC)c([N+](=O)[O-])c1)C(=O)O (centres undefined)	9.3%	-16.8%	28.2µM*	14.0%	-26.3%	-23.1%
CCCCn1c(/C=N/Nc2nc3ccccc3[nH]2)nc2ccccc21	3.9%	?	38.3%[59 µM]	?	?	?
O=C(Oc1ccc(C(=S)N2CCOCC2)cc1)c1cccc(Cl)c1	?	-8.8%	44.7µM*	39.8µM*	-29.7%	-22.4%
O=C(NC1CCCC1)c1ccc2c(c1)N(Cc1c(F)cccc1Cl)C(=O)c1ccccc1S2	39.0%	.	2.8%[59 µM]	.	.	-16.3%
CCOC(=O)c1cc(S(=O)(=O)N(C)c2ccccc2)[nH]n1	-3.8%[57 µM]	.	?	.	-14.4%	-6.7%
COc1ccc(NCc2n[nH]nc2-c2ccccc2)cc1Cl	-16.1%	-12.0%	?	16.2%	39.8µM*	?
COC(=O)c1nnn(CC(=O)Nc2ccc(Br)c(C)c2)c1N	28.5%	.	4.0%[59 µM]	.	-1.4%	-7.8%
CC(C)Oc1ccc(-c2cc(C(=O)NCCN3CCOCC3)c3ccccc3n2)cc1	27.2%	5.7%	-8.1%[0.501 µM]	79.4µM*	?	13.0%
Cc1ccc2nc(N3C(=O)C(O)=C(C(=O)c4ccco4)C3c3ccc(C)o3)sc2c1 (centres undefined)	-8.4%[57 µM]	.	39.8µM*	?	50.1µM*	10µM*
COc1cc2cc3c4cc(OC)c(OC)cc4cc[n+]3c(C)c2cc1OC	.	.	?	15.4%	.	.
